Experimental data taken from PubChem BioAssay.
Activity calls are given as the source filed them. Unless noted, how the calls were made is not given here.

Experiments:
[1] = tested on: XIP peptide (Xip251-270) binding; experiment: XIP fragment 251-270 binding compounds – biochemical, small-molecule microarray, fluorescence 635/667 nm, 0.1 µg/mL protein, primary screen (AID 1182); settings: fluorescent protein binding, 635 nm, higher = more signal, called active from +8 up or from −8 down
[2] = tested on: XIP peptide (Xip251-270); experiment: compounds binding XIP fragment 251-270 – biochemical, small-molecule microarray, fluorescence 635/667 nm, 0.5 µg/mL protein, primary screen (AID 1183); settings: fluorescence 635 nm, higher = more signal
[3] = blood-stage malaria parasite viability loss – strain 3D7, DAPI fluorescence, 100 nL, primary screen (AID 1184);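 further: parasites grown inside human red blood cells in medium with human serum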; settings: P. falciparum 3D7 growth, 3 d, higher = more signal
[4] = molecular target: Homeobox protein Hox-A13 (Mus musculus) (UniProt Q62424); experiment: disruptors of Hoxa13 oligonucleotide interaction – biochemical, fluorescence polarization, labeled oligonucleotide, primary screen (AID 1185); settings: Hoxa13:DNA binding, 15 min, higher = more signal, called active from +8 up or from −8 down
Homeobox protein Hox-A13 (Mus musculus), sequence (Q62424 whole entry, looked up): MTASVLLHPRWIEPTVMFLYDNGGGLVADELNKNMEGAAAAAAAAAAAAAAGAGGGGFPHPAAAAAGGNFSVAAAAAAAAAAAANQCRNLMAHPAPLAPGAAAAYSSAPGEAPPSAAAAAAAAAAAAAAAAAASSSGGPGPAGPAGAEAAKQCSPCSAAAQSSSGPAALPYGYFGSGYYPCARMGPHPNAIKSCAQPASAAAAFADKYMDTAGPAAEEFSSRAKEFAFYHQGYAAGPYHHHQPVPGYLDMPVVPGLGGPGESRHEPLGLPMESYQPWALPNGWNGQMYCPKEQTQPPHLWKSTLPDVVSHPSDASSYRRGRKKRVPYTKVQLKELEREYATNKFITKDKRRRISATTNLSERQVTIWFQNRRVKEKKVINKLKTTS

[5] = blockers of DNA damage checkpoint Chk1 activation – imaging, HeLa, hydroxyurea, phospho-Chk1 antibody, percent positive cells, primary screen (AID 1186); settings: hydroxyurea-induced phospho-Chk1 immunofluorescence imaging, higher = more signal
[6] = blockers of DNA damage checkpoint Chk1 activation – imaging, HeLa, hydroxyurea, phospho-Chk1 nuclear intensity, primary screen (AID 1187); settings: hydroxyurea-induced phospho-Chk1 immunofluorescence imaging, higher = more signal

Row | Compound | composite z-score [1] | composite z-score [2] | z-score [3] | z-score [4] | z-score [5] | z-score [6]
1 | COCCCNC(=O)[C@]1(Cc2ccccc2N=[N+]=[N-])N=C(c2ccc(OCCCO)cc2)O[C@@H]1c1ccccc1 | 1.22 (inactive) | 0.77 | -2.17 | -2.62 (inactive) | -0.129 (inactive) | 0.0037 (inactive)
2 | C=CCOC(=O)[C@H]1[C@@H]2C(=O)O[C@@H](c3ccccc3)[C@@H](c3ccccc3)N2[C@@H](c2ccc(OCCOC(=O)[C@H]3C[C@H]4C(=O)NCC(=O)N4[C@H]3c3cccc(OCCO)c3)cc2)[C@]12C(=O)Nc1ccc(I)cc12 | 0.585 (inactive) | 0.649 | -1.8 | 0.871 (inactive) | -1.38 (inactive) | -1.12 (inactive)
3 | Cc1ccc(S[C@]2(C(=O)NCc3ccccc3)CC(=O)N(Cc3ccccc3C(F)(F)F)[C@@H]2c2ccc(CO)cc2I)cc1 | 0.404 (inactive) | 0.623 | 0.0951 | -2.23 (inactive) | 0.225 (inactive) | 0.923 (inactive)
4 | COc1ccc([Si](C)(C)[C@H]2[C@H](CC(=O)N3CCC[C@H]3CO)O[C@@]3(C(=O)N(C)c4ccccc43)[C@@H]2C)cc1 | -0.216 (inactive) | 0.924 | 1.07 | -3.41 (inactive) | -0.529 (inactive) | -0.766 (inactive)
5 | C[N+](C)(C)CCCC[C@@H]1NC(=O)[C@H]2C[C@@H](C(=O)O)[C@@H](c3ccc(O)cc3)N2C1=O | 0.154 (inactive) | 0.274 | 0.115 | -1.42 (inactive) | -0.349 (inactive) | -0.313 (inactive)
6 | CCCCCCc1nc(-c2ccc(OC)nc2)c(C)c2c1[Si](C(C)C)(C(C)C)OC2 | -0.186 (inactive) | -0.7 | -2.14 | 0.384 (inactive) | -0.531 (inactive) | 0.0171 (inactive)
7 | COc1ccc(CCNC(=O)[C@@H]2c3ccccc3C(=O)N(C(C)C)[C@H]2c2ccc(CO)cc2)cc1 | -0.343 (inactive) | -0.898 | 1.13 | -2.13 (inactive) | -0.182 (inactive) | -0.238 (inactive)
8 | Cc1ccc(S[C@]2(C(=O)NC(C)C)CC(=O)N(Cc3ccccc3)[C@@H]2c2ccc(CO)cc2I)cc1 | 1.69 (inactive) | -0.304 | -0.158 | -3.33 (inactive) | -0.641 (inactive) | -0.268 (inactive)
9 | O=C1C2C=CC(C(O)C3CCCCC3)N(Nc3ccccc3F)C2C(=O)N1c1ccccc1 (stereo not given) | 0.352 (inactive) | 0.738 | -0.193 | 0.182 (inactive) | 0.0253 (inactive) | 0.0942 (inactive)
10 | CC(C)N1C(=O)[C@@]2(Cc3ccccc31)c1ccccc1C(=O)N(Cc1ccccc1C(F)(F)F)[C@H]2c1ccc(CO)cc1 | -0.0547 (inactive) | 0.471 | -0.35 | -0.791 (inactive) | 0.0153 (inactive) | -0.0497 (inactive)
11 | O=C(c1ccccc1)N1Cc2ccccc2C[C@@]2(N=C(c3ccc(OCCCO)cc3)O[C@H]2c2ccccc2)C1=O | 0.742 (inactive) | 0.814 | -1.92 | -2.43 (inactive) | -0.0769 (inactive) | 0.098 (inactive)
12 | COc1ccc([Si](C)(C)[C@H]2[C@H](CC(=O)N(CCO)Cc3ccccc3)O[C@@]3(C(=O)N(Cc4ccc(N5C(=O)c6cccc7cccc5c67)cc4)c4ccccc43)[C@@H]2C)cc1 | 1.74 (inactive) | 0.587 | -2.11 | -1.38 (inactive) | -0.664 (inactive) | -0.393 (inactive)
13 | [N-]=[N+]=NCc1ccccc1C[C@@]1(C(N)=O)N=C(c2ccc(OCCCO)cc2)O[C@@H]1c1ccccc1N=[N+]=[N-] | 0.497 (inactive) | 0.63 | -2.41 | -4.99 (inactive) | 0.627 (inactive) | 1.02 (inactive)
14 | CC(C)[Si]1(C(C)C)OCc2cc(-c3ccc(-c4ccc(Cl)c(Cl)c4)o3)nc(-c3ccc(Oc4ccccc4)cc3)c21 | 0.146 (inactive) | 0.548 | -0.497 | -1.74 (inactive) | 0.0415 (inactive) | -0.0792 (inactive)
15 | COC(=O)[C@@]1(Cc2ccc(OC)cc2)[C@@H]2[C@@H](CC(=O)[C@H]2CC(=O)C(=O)N(C)C)CN1C(=O)c1ccccc1 | 0.206 (inactive) | 0.516 | -1.56 | -2.61 (inactive) | 0.0341 (inactive) | -1.04 (inactive)
16 | [N-]=[N+]=NCc1ccccc1[C@H]1OC(c2ccc(OCCCO)cc2)=N[C@@]1(Cc1ccccc1N=[N+]=[N-])C(=O)O | 0.107 (inactive) | 0.76 | 0.58 | -4.41 (inactive) | -0.0666 (inactive) | 0.194 (inactive)
17 | CN1C(=O)C2CC=C(C3=CCO[C@@H]3[C@H]3CCCN3S(=O)(=O)c3ccccc3[N+](=O)[O-])CC2C1=O (stereo not given in full) | 0.162 (inactive) | 0.728 | 0.561 | -6.57 (inactive) | -0.0719 (inactive) | 0.234 (inactive)
18 | COC(=O)[C@@]1(Cc2ccc(OC)cc2)[C@H]2c3cc(C(=O)N(C)C)n(Cc4c(CO)[nH]cc(C)c4=O)c3C[C@H]2CN1C(=O)c1ccccc1 | -0.582 (inactive) | 0.349 | -0.116 | -3.64 (inactive) | 0.54 (inactive) | 0.376 (inactive)

Row | Compound | composite z-score [1] | composite z-score [2] | z-score [3] | z-score [4] | z-score [5] | z-score [6]
19 | CC(C)c1ccc(NN2C(C(O)C3CCCCC3)C=CC3C(=O)N(c4ccccc4)C(=O)C32)cc1 (stereo not given) | 0.668 (inactive) | 0.788 | 0.142 | -2.78 (inactive) | 0.333 (inactive) | -0.566 (inactive)
20 | COC(=O)Cn1c(C(=O)N(C)C)cc2c1C[C@H]1CN(C(=O)c3ccccc3)[C@@](Cc3ccccc3)(C(=O)OC)[C@@H]21 | -0.0872 (inactive) | 0.661 | 0.645 | -4.29 (inactive) | -0.12 (inactive) | 0.286 (inactive)
21 | CC(C)C[C@H]1NC(=O)CNC(=O)[C@@]23C(=O)N[C@@H](Cc4ccccc4)C2[C@H](C)[C@@]2(C)O[C@H]2C3/C=C/C/C=C\CNC1=O (stereo not given in full) | 0.282 (inactive) | 0.685 | 0.933 | -5.94 (inactive) | -0.386 (inactive) | -0.0588 (inactive)
22 | COc1c(C)cc(-c2nc(-c3ccccc3)c3c(c2C)CO[Si]3(C(C)C)C(C)C)cc1C | 0.412 (inactive) | -0.487 | -2.79 | -0.848 (inactive) | 0.157 (inactive) | 0.0254 (inactive)
23 | O=C1N(Cc2ccccc2)Cc2ccccc2C[C@@]12COC(c1ccc(OCCCO)cc1)=N2 | 0.704 (inactive) | 0.311 | -2.08 | -4.67 (inactive) | -0.266 (inactive) | 0.273 (inactive)
24 | C=C(CCCC)/C(=C/C[C@@H](OC(C)=O)c1ccc(OCCO)cc1)c1cc(C(=O)OC)ccc1OC | 0.952 (inactive) | 0.633 | -3.06 | -4.07 (inactive) | 0.526 (inactive) | 0.765 (inactive)
25 | Cc1ccc(S[C@]2(C(=O)NC(C)C)CC(=O)N(Cc3ccccc3)[C@@H]2c2ccc(CO)cc2)cc1 | 1.13 (inactive) | 0.123 | 0.14 | -1.54 (inactive) | -0.412 (inactive) | -0.32 (inactive)
26 | COCCOC(=O)N1C(=O)[C@@]2(c3cc(C#CC4=CCCCC4)ccc31)[C@H](c1ccc(O)cc1)N1[C@H](c3ccccc3)[C@H](c3ccccc3)OC(=O)[C@H]1[C@@H]2C(=O)N1CCc2cc(OC)c(OC)cc2C1 | 2.12 (inactive) | 0.556 | -2.06 | 0.0698 (inactive) | 0.301 (inactive) | 0.404 (inactive)
27 | CC(C)C[C@@H]1NC(=O)[C@@H]2C[C@H](C(=O)NCCCCCCNC(=O)CS)[C@H](c3ccc(O)cc3)N2C1=O | 3.03 (inactive) | 0.843 | -1.19 | -2.01 (inactive) | -0.265 (inactive) | -0.1 (inactive)
28 | OCCCc1cc[n+](Cc2cc3c(cc2Br)OCO3)cc1 | 0.0084 (inactive) | 0.579 | -1.96 | -2.45 (inactive) | -0.0355 (inactive) | 0.0561 (inactive)
29 | O=C1NC(=O)C2C1C=CC(C(O)C(O)CO)N2Nc1ccccn1 (stereo not given) | -0.325 (inactive) | 0.129 | 0.488 | -0.781 (inactive) | -0.163 (inactive) | -0.239 (inactive)
30 | CCCCC(=C=CC[C@H](O)c1ccccc1OCCO)CCO | 1.47 (inactive) | -0.0255 | -0.315 | -3.54 (inactive) | 0.324 (inactive) | 0.181 (inactive)
31 | COC(=O)C(CC#Cc1ccc2c(c1)[C@]1(C(=O)N2)[C@H](C(=O)NC[C@H](O)c2ccccc2)[C@H]2C(=O)O[C@H](c3ccccc3)[C@H](c3ccccc3)N2[C@@H]1c1ccc(O)cc1)C(=O)OC | 0.321 (inactive) | 0.418 | -1.05 | -3.56 (inactive) | 0.288 (inactive) | 0.557 (inactive)
32 | COC(=O)[C@H]1N=C(c2ccc(OCCCO)cc2)O[C@H]1c1ccccc1N=[N+]=[N-] | 0.363 (inactive) | 0.75 | -2.1 | -4.13 (inactive) | -0.0771 (inactive) | 0.193 (inactive)
33 | [N-]=[N+]=Nc1ccccc1C[C@@]1(C(=O)NCC(O)CO)N=C(c2ccc(OCCCO)cc2)O[C@@H]1c1ccccc1N=[N+]=[N-] (stereo not given in full) | 0.0609 (inactive) | 0.0519 | -2.15 | -2.28 (inactive) | -0.0996 (inactive) | 0.263 (inactive)
34 | [N-]=[N+]=NCc1ccccc1[C@H]1OC(c2ccc(OCCCO)cc2)=N[C@@]1(CCS(=O)(=O)c1ccccc1)C(=O)O | -0.0179 (inactive) | 0.446 | 0.0638 | -5.36 (inactive) | -0.0059 (inactive) | -0.587 (inactive)
35 | COC(=O)[C@@]1(Cc2ccccc2)[C@H]2c3cc(C(=O)N(C)C)n(Cc4ccc(Cl)c(C(F)(F)F)c4)c3C[C@H]2CN1C(=O)c1ccccc1 | 0 (inactive) | 0.485 | -1.47 | -2.73 (inactive) | 0.435 (inactive) | 0.444 (inactive)
